Assay results taken from PubChem BioAssay AID504706 (National Center for Advancing Translational Sciences (NCATS), 2011).
Out of some 320,000 compounds screened, about 200 (0.062%) were called active. A call without a number means that no potency is given here. Inconclusive results (about 6%) are left out. The sample holds actives, similar compounds and a random draw of the others, so the mix is not that of the screen. Calls follow the shape of the dose curve; as a rule, active = well fitted activation curve with a large enough effect; inconclusive = small, poorly fitted or top-dose-only effect; inactive = no such curve, though single readings can be large or run the other way.

Test: qHTS assay for re-activators of p53 using a Luc reporter; also: nearly all actives have a fitted effect of over 45% in size
Settings: H1299 p53-A138V BP100-luciferase reporter, luminescence, 24 h; series mostly up to 92.2 µM
Text: The p53 tumor suppressor plays a key role in suppression of tumorigenesis and in human carcinogenesis. It is frequently found inactivated in human cancers, mainly by point mutation. These point mutations are found in a wide variety of human cancers and a majority of them affect the DNA binding domain of the protein. The point mutations either alter native p53 conformation or abolish DNA contact. Additionally, cancer cells with p53 mutations are more resistant to chemo-radiation therapies. In order to find activators to reactivate this important protein, a cell-based screen for p53-dependent luciferase-reporter expression was developed. A p53-null H1299 lung cancer cell line was stably co-transfected with a temperature sensitive p53 mutant, p53-A138V, and a p53-responsive BP100-luciferase reporter. This cell model has previously been characterized in a gene chip profiling experiment for p53 activation. By lowering the culture temperature from 37 deg C (mutant p53 conformation) to 32 deg C (w.t. p53 conformation), a 30-60 fold increase in activation of luciferase activity is observed. At assay temperate, 37 deg C, basal reporter expression is very low and after the addition of detection reagent, a luminescent read-out is carried out. NIH Chemical Genomics Center [NCGC] NIH Molecular Libraries Probe Production Centers Network [MLPCN] MLPCN Grant: DA031088-01A1 Assay Provider (PI): Yi Sung, University of Michigan at Ann Arbor
5ul of 1000 cells per well are dispensed in all wells except column 4, into white solid-bottom TC-treated Kalypsys plates. The cells are kept in Opti-MEM and supplemented with 10% FBS and dispensed using a Multidrop (Thermo). Then using the Kalypsys pin-tool, 23nl of compounds are pinned. The compounds are starting concentration at 10mM, with 1:5 dilution, 4 points, and the control compound nocodazole is pinned in column 1 at 25mM, 1:3 dilution, in duplicate, 25mM nocodazole is pinned in column 2. Please note, all concentrations are working concentrations. 5ul of 1pM purified luciferase enzyme is dispensed using the Kalypsys dispenser in column 4. Plates are incubated for 24 hrs at 37 deg C, 5% CO2, and 95% humidity. Then 4ul of the detection reagent Amplite (ABD Bioquest) is added using the Kalypsys dispenser. Plates are incubated for 10 min at ambient room temperature and are then read on the ViewLux (Perkin Elmer) using a clear filter for a luminescent read-out.
Potency is read from the fitted curve at half-maximal effect.

SMILES | Potency
CC[C@]1(C(=O)OC)[C@H]2C(=O)N(C)C(=O)[C@H]2[C@H]2CN(C)C(=NCc3ccccc3)N21 | inactive
Cc1ccc(NS(=O)(=O)c2ccc(C(C)C)cc2)cc1S(=O)(=O)N1CCOCC1 | inactive
CC(=O)C[C@H](O)CC(=O)[C@@H]1OC(=O)[C@@H](C)C/C=C\Cc2ccccc21 | inactive
O=C(CSc1nc(-c2ccccc2)cs1)Nc1cccc([N+](=O)[O-])c1 | 35.5 µM (active)
C=CC[C@@H](Cc1ccc(F)cc1)C(=O)OC[C@H]1CCCN1C(=O)[C@H](CC=C)CC(=O)N(CCO)Cc1ccccc1 | inactive
O=C1NC(Cc2ccc(O)cc2)c2nc3ccc(Cl)cc3c(=O)n2-c2ccccc21 (configuration not stated) | inactive
Cc1ccc(C)c(S(=O)(=O)N2CCN(c3ncnc4sccc34)CC2)c1 | inactive
CC1O[C@H](OC2C(COC3OC(CO)C(O)[C@H](O)C3O)OC(OC3CC[C@]4(C)C(CC[C@@]5(C)[C@@H]4C=C[C@]46OC[C@@]7(CCC(C)(C)C[C@H]74)C(O)C[C@@]56C)C3(C)C)C(O)C2O)C(O)C(O)C1O (some centres not stated) | inactive
C[C@@H]1CN([C@H](C)CO)C(=O)c2cc(NC(=O)NC3CCCCC3)ccc2O[C@H]1CN(C)S(C)(=O)=O | inactive
CC(=O)c1ccc(NC(=O)CSc2nc3ccccc3c(=O)n2CCCN2CCOCC2)cc1 | inactive
CC(C)n1cnc2c(NCc3ccccc3)cc(N[C@@H](CO)Cc3ccccc3)cc21 | inactive
CC[C@]12c3[nH]c4cc(CCC(=O)N(C)C)ccc4c3CCN1C(=O)[C@@H](CC(=O)NCC13CC4CC(CC(C4)C1)C3)C[C@@H]2C(=O)N1CCN(C(=O)C2CC2)CC1 | inactive
COc1cc(OC)cc(C(=O)NC(C(=O)N2CCC2)C(C)C)c1 (configuration not stated) | inactive
COc1ccc(-c2noc(CCC(=O)N3CCN(c4cccc(C)c4)CC3)n2)cc1 | inactive
COc1ccc2nc3n(c(=O)c2c1)-c1cc(C)ccc1C(=O)NC3Cc1ccc(O)cc1 (configuration not stated) | inactive
O=C(/C=C/c1ccc2c(c1)OCCO2)c1ccc(O)cc1 | 22.4 µM (active)
COc1ccc(C(=O)COC(=O)CN2C(=O)C3CC=CCC3C2=O)c(OC)c1 (configuration not stated) | inactive
COc1ccc2[nH]cc(/C=C(/C#N)S(=O)(=O)c3ccccc3)c2c1 | inactive
CC(=O)Nc1ccc(S(=O)(=O)Nc2ccc(N3CCCCC3)cc2)cc1 | inactive
CCCCNC(=O)C(C)N(CCN(C)C)C(=O)CCCCCN1C(=O)NC(c2ccc(Cl)cc2)C(C(=O)OCc2ccccc2)=C1C (configuration not stated) | inactive
Cc1ccc(NC(=O)c2cc(-c3ccccc3O)n[nH]2)cc1C | inactive
CC1O[C@@H](OC2C(O)C(C)O[C@H](OC(=O)[C@]34CCC(C)(C)C[C@H]3C3=CCC5[C@@]6(C)CC(O)C(O[C@@H]7OC(CO)C(O)[C@@H](O)[C@@H]7O)[C@@](C)(C(=O)O)C6CC[C@@]5(C)[C@]3(CO)CC4)C2O[C@H]2OC(C)[C@@H](O[C@@H]3OCC(O[C@@H]4OC(CO)C(O)[C@H](O)C4O)[C@@H](O)[C@@H]3O)[C@H](O)C2O)C(O)C(O)C1O (some centres not stated) | inactive
C#CCOCCOCCOCCNc1nc(N2CCN(C(=O)[C@H](CCC(=O)O)n3cc(CN)nn3)CC2)nc(N2CCN(C(=O)[C@H](CCC(=O)O)n3cc(CN)nn3)CC2)n1 | inactive
COc1cc(C(=O)OCc2cc(=O)n3ccsc3n2)ccc1OC(C)C | inactive
CC(C)c1cc(C(=O)N/N=C/C(Br)=C/c2ccccc2)n[nH]1 | inactive
Cc1nn(-c2ccccc2)c(Cl)c1C(=O)Nc1ccccc1 | inactive

SMILES | Potency
COc1ccc(CNc2nc(NCc3ccc(OC)cc3)c3ncn(C4CCCC4)c3n2)cc1 | inactive
O=C(COC(=O)c1ccncc1)Nc1ccc2c(c1)OCO2 | inactive
CC[C@]12c3[nH]c4ccc(OC)cc4c3CCN1C(=O)C(CC(=O)NCCN1CCOCC1)C[C@@H]2C(=O)N1CCN(C(=O)C2CC2)CC1 (some centres not stated) | inactive
COc1cccc(/C(C)=N/Nc2ncc(Cl)cc2Cl)c1 | 5.01 µM (active)
C[C@@H]1CN([C@@H](C)CO)C(=O)c2cccc(NS(=O)(=O)c3ccc(F)cc3)c2O[C@H]1CN(C)C(=O)NC1CCCCC1 | inactive
CCOC(=O)C1CCN(C(=O)CN2C(=O)NC(C)(c3ccc4cc(OC)ccc4c3)C2=O)CC1 (configuration not stated) | inactive
COc1ccc(C/C(C)=N/NC(=O)c2cc(C)oc2C)cc1 | inactive
CN(C(=O)CSc1cccc[n+]1[O-])C1CCCCC1 | inactive
CC1(C)CC[C@@]2(C(=O)O)C(C1)C1=CCC3[C@@]4(C)CC[C@H](O)C(C)(C)C4CC[C@@]3(C)[C@]1(C)C[C@H]2O (some centres not stated) | inactive
CC1CCCN(c2ccc(C(=O)NCCc3ccccc3)cn2)C1 (configuration not stated) | 35.5 µM (active)
CC[C@]12c3[nH]c4cc(CCC(=O)N(C)C)ccc4c3CCN1C(=O)[C@@H](CC(=O)NCCCN(C)C)C[C@@H]2C(=O)N1CCN(C(=O)c2ccco2)CC1 | inactive
CC1CCN(C(=O)CCNC(=O)c2ccccc2)CC1 | inactive
O=C(NCC#CCSc1nnc(-c2cccc3ccccc23)o1)c1cccs1 | inactive
O=C1c2ccccc2[C@@H]2C[C@@H](O)[C@H](Nc3ccccc3Cl)CCN12 | inactive
O=C(C[C@@H]1C/C=C\CCC(=O)OC[C@@H]2CCCN2C1=O)NCCO | inactive
COc1cc(/C=C2\Oc3ccc(C#Cc4ccc(O)cc4)cc3C2=O)cc(OC)c1 | inactive
CC[C@]12c3[nH]c4ccc(Cl)cc4c3CCN1C(=O)[C@@H](CC(=O)NCCCOC)C[C@@H]2C(=O)N1CCN(C(=O)c2ccco2)CC1 | inactive
CC(=O)Nc1ccc(C(=O)/C=C/c2ccc[nH]2)cc1 | inactive
COc1ccccc1C(=O)Nc1ccc(C)c(S(=O)(=O)N2CCCCC2)c1 | inactive
COC(=O)[C@]1(C)N[C@H](CN(C)C(=O)c2ccc(C(C)(C)C)cc2)[C@@H]2C(=O)N(C)C(=O)[C@@H]21 | inactive
COC(=O)c1ccc(CNC(=O)c2ccc(S(=O)(=O)N3CCCCCC3)cc2)cc1 | inactive
COc1ccc(Br)cc1CN(C)C(=O)C1CC(=O)N(C2CCCC2)C1 (configuration not stated) | inactive
COc1cccc(CNC(C)C(=O)Nc2ccc(S(=O)(=O)N3CCCC3)cc2)c1 (configuration not stated) | inactive
Cc1noc(C)c1S(=O)(=O)N(C)C[C@H]1Oc2c(NC(=O)Nc3ccc4c(c3)OCO4)cccc2C(=O)N([C@H](C)CO)C[C@@H]1C | inactive
COc1cc(S(=O)(=O)N2CCN(C(=O)C3CC3)CC2)ccc1NC(C)=O | inactive
COc1cc(/C=C/C(=O)Nc2ccc(OC)c(S(=O)(=O)N3CCOCC3)c2)ccc1OCC#N | inactive
